Data on 40 sequences can be found in the supplement of paper PMC6555819.

This experiment has as its system VDR:RXRa (NR concentration 270 nM, RXRa partner concentration 90 nM). Nature of the experiment: PBM binding z-score (relative to random genomic background probes); higher = stronger binding; sequences stand for … in GC…GCGATTGACAGCGTAGAATGAAGG
The procedure:
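Protein-binding microarray (Agilent 4x180K custom design, double-stranded 60-nt probes: 5' GC cap, 34-nt variable region, 24-nt constant primer region; full probe sequence given). Purified or IVT nuclear receptor:RXRα heterodimers (3:1 NR:RXRα, mostly 270:90 nM) or homodimers were incubated for 1 h in PBS with 2% milk and no ligand, then detected with Alexa488 antibodies. Fluorescence from o1-orientation probes (~5 replicates averaged) was converted to z-scores against 500 random hg19 background probes. Variable regions are seed direct-repeat (DR0–DR5) sites, all their single-nucleotide variants and half-site ablations.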
As for CGAACTAGGTCAAAGCACAGTGAAAGGCGACGTA, the PBM binding z-score was 1.2.

CGCACTAGGTCATTGACAGGACAGTGAATAGTAA returned a PBM binding z-score of 2.36.

On to CGTCCAAGGTCAGCAGGTCAGAGAAAGCGACGTG, for which the PBM binding z-score worked out at 3.98.

Take CTATGTAGGTTAAGAGGGTCATTCAGTTTGAAAG: the PBM binding z-score came out at 6.27.

As to GCTTACGGGTCAAAGGTTATAACATGAATAGAAT, the PBM binding z-score is 5.68.

Sequence CAGCCTAGTTCAGGGCCAGTATAGGAGGAACGTT registered a PBM binding z-score of -0.0838.

CTATGTAGTTTAAGGGGGTCATTCAGTTTGAAAG gave a PBM binding z-score of 6.94.

TCGACTAGGTTACGGGGGCATTCAGGGATGAAGA returned a PBM binding z-score of 4.04.

Regarding AATACAGGGTCCTCGTAGGCCAGAGTACGCACAG, the PBM binding z-score is -0.154.

Consider CCGACTGGGTCAAAGGTTACCATACTCAGTACGA, for which the PBM binding z-score was 4.41.

In turn, CGAACTAGGCCAAAGGACAGTGAAAGGCGACGTA returned a PBM binding z-score of -0.722.

CCGAGTAGGATACGAGGGGGCATTCAGTGCGAAT had a PBM binding z-score of 3.32.

As for ATCGAAAGGTCGACGAGGTGAGAATACACCGTTT, the PBM binding z-score came out at 5.52.

The sequence CCTGCTAGGTCAATGGTCAGCTCAAGCAGCTCGC displayed a PBM binding z-score of 0.923.

ATATGTAGGTTTGGGTCATTCAGAAAGTAGGGAA showed a PBM binding z-score of 2.04.

Turning to ATATGTAGGTCATCGGGTCATTCAGTTTGCGCAT, the PBM binding z-score came to 6.28.

Turning to CCTACTGGGCCATACAGAGGTCATTGATCATATG, the PBM binding z-score is 4.09.

CAAACTAGGTCAAAGGTCAAAGTAGAGCCAACCA returned a PBM binding z-score of 6.71.

Turning to TCATATAGGTGAAAGGTGAAAGTCGGTGTGGTAA, the PBM binding z-score worked out at 2.12.

Regarding CTATGTAGCTTAAGGGGGTCATTCAGTTTGAAAG, the PBM binding z-score amounted to 6.4.

In the case of CCTACGGGGCCAAAGGTCATTGATTCCAATGCTC, the PBM binding z-score amounted to 5.3.

As to TCTTGTTGATCAAAGGTTAAGAAAGCCGAAGCCT, the PBM binding z-score was 1.56.

On to CCTAGTTGGTCAGGTGGTCACACACCGGATATGA, for which the PBM binding z-score was 0.156.

ATATGTTGGTTAGGGTCATTCAGAAAGTAGGGAA: the PBM binding z-score is 4.37.

For the sequence CAACCTAGGTCACGAAAGGTCAAAGTCGAATGAC, the PBM binding z-score was 7.15.

In turn, ATATGTAGGTTAGGGTCATTCCGAAAGTAGGGAA registered a PBM binding z-score of 4.54.

Sequence CCGAGTTGGTTACGAGGGGGCATTCAGTGCGAAT returned a PBM binding z-score of 4.32.

CTATGTAGGTTAAGGGGATCATTCAGTTTGAAAG: the PBM binding z-score was 2.59.

CGAACTAGGGCACCAGGACAGTGAAGAGGTTGGA returned a PBM binding z-score of -0.582.

As for CTAACTAGGTCACCAGGACAGTGAAGAGGTTGGA, the PBM binding z-score is 2.06.

CGTCCAAGGTCAAAGGTCAGGGAAGAGATGACGG came in with a PBM binding z-score of 6.71.

CGAACTAGGTCACCAGGACTGTGAAGAGGTTGGA had a PBM binding z-score of 2.26.

CTATGTAGGTTAAGGGGGTCAGTCAGTTTGAAAG came in with a PBM binding z-score of 6.49.

Consider TCTCGGAGGACACGAAAGGTCAGTGCTCGACATC, for which the PBM binding z-score amounted to 2.92.

GCATATAGGTAATTCAAGGTGAAAGTCCGATTGT had a PBM binding z-score of 0.627.

With CTATGTAGATTAAGGGGGTCATTCAGTTTGAAAG, the PBM binding z-score was found to be 6.53.

CGTCTAAGGTCAAGGTCAGTGAAAGAGACTCGAA displayed a PBM binding z-score of 5.

Regarding CCGACTTGGGCAAAGGTTACCATACTCAGTACGA, the PBM binding z-score worked out at 0.927.

For the sequence CAAACTAGGTCAAGAGGTCAAACTCCGCTTCCCG, the PBM binding z-score was found to be 6.49.

Regarding TCATATAGGTAAAAGGTCAAAGTCGGTGTGGTAA, the PBM binding z-score came out at 5.3.
